# Screens from PubChem.
# Most compounds without a hit are left out; they make up all but 1.3% or so of the library.
# MazF activator = increases E. coli MazEF RNase cleavage of RNA | actives 0.32% (n = 350,000) | activation, % at 20 µM | AID 504720 | FAM/BHQ RNA-DNA oligo cleavage fluorescence, 5 h | P0AE70; in the data active means activation above about 50%
# Target sequence (P0AE70 whole entry, looked up): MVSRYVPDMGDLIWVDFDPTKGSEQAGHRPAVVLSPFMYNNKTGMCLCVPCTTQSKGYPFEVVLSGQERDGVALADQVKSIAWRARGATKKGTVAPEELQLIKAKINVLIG
# 3CLpro inhibitor = SARS-CoV 3CLpro protease inhibition. P0C6X7. recombinant SARS-CoV 3CLpro, quenched FRET peptide cleavage. inhibition, % at 6 µM. actives 0.14% (n = 290,000); in the data active means inhibition above about 12%
# Sa ugtP lethal = compounds lethal to S. aureus RN4220 ugtP deletion mutant; OD600 growth, 16 h; growth inhibition, % (concentration not given with the values); actives 0.54% (n = 330,000); AID 1259309; in the data active means growth inhibition above about 68%;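 further: plate controls were untreated wells for no effect and antibiotic for full effect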
# CCHF vOTU inh-1 = CCHFV vOTU protease inhibition; Pep-AMC fluorescence; inhibition, % at 11.5 µM; actives 0.55% (n = 370,000); further: 0% = vehicle wells with enzyme and 100% = no enzyme wells
# RN4220 kill = S. aureus RN4220 growth inhibition. OD600, 16 h. inhibition, % (no concentration beside the values). actives 0.33% (n = 330,000). AID 1259311; in the data active means inhibition above about 85%;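 further: plate controls were untreated cells for no effect and reference antibiotic for full effect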
# Mtb bLac sens = beta-lactam sensitization of Mtb H37Rv | inhibition, % at 25 µM | actives 0.27% (n = 330,000) | M. tuberculosis H37Rv growth with meropenem, percent inhibition; call rule not given here;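 further: growth measured after seven days incubation then overnight dye step; 0% = bacteria only wells and 100% = bacteria with antibiotic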
# CCHF vOTU inh-2 = confirmation of CCHF virus vOTU protease inhibitors | shares compounds with CCHF vOTU inh-1 | Recombinant CCHFV vOTU, Pep-AMC fluorescence | inhibition, % at 11.5 µM | actives 17% (n = 1,900) | AID 686976
# An asterisk follows results filed as active; ? = inconclusive; / = not tested or not shown. Unless noted, no stated cut-off is given here; in the data, active means inhibition above about 30%; inactive means the rest.
SMILES,MazF activator,3CLpro inhibitor,Sa ugtP lethal,CCHF vOTU inh-1,RN4220 kill,Mtb bLac sens,CCHF vOTU inh-2
COc1ccc(NN=C(C=NO)C(=O)c2ccc(OC)cc2)cc1,/,/,-15.4,/,8.5,/,/
Cc1c(NC(=O)Nc2ccc(Cl)cc2)c(=O)n(-c2ccccc2)n1C,8.1,-0.5,6.4,5.6,0.7,5.7,/
Cn1c(-c2ccc3nc(N)sc3c2)nc2cc(N)ccc21,5.6,-4.1,10.9,34.2*,13.9,-7.0,-37.8
Cc1cc(-c2ccccc2)n(-c2cc(N/N=C/c3ccccc3O)ncn2)n1,3.3,4.8,/,4.6,/,3.9,/
CCc1ccc(OCC(=O)NN=C(C)c2ccc(O)cc2O)cc1,/,/,-2.2,/,12.4,/,/
CCCCOCCCNC(=O)C[C@H]1C[C@@]2(C(=O)OC)C(=C[C@H](C(C)(C)C)O[C@@H]2C)N(Cc2cccc3ccccc23)C1=O,/,/,/,34.6*,/,/,4.9
COc1ccccc1NC(=O)c1ccc(NS(=O)(=O)c2ccc(F)c(F)c2F)cc1,-0.5,-0.3,3.1,29.9*,-5.3,18.6,-13.5
CC(=NO)c1ccc2c3ccccc3n(C)c2c1,/,/,6.5,/,-5.1,/,/
O=C(COC(=O)COc1ccccc1Cl)Nc1ccccc1OC(F)F,-10.1,0.3,/,32.6*,/,-6.2,-3.3
CCc1nnc(N/N=C/c2cc(Br)c(O)cc2O)n1N,1.9,1.4,/,96.3*,/,3.0,13.5
CCOc1ccc(-n2c(=S)sc3c(=O)n(-c4ccc(F)cc4)c(SCC(=O)O)nc32)cc1,6.9,3.6,8.3,34.4*,3.9,-7.8,-5.4
O=C(N=C1SC2CS(=O)(=O)CC2N1c1ccc(Br)cc1F)C1CC1 (configuration not stated),11.5,-1.9,-0.2,1.2,3.2,1.4,/
C=CCn1c(=C(C#N)C(=O)c2ccccc2)sc(=Cc2ccc(C)o2)c1=O,/,/,5.6,/,5.6,/,/
CN(C)C=NNC(=O)c1ccccc1Cl,/,/,4.9,/,1.4,/,/
Cc1cc(=O)oc2cc(OCC(=O)NN=Cc3cc([N+](=O)[O-])ccc3O)ccc12,/,/,-17.5,/,23.9,/,/
Nc1c(O)cccc1C(=O)O,-8.7,/,-2.4,29.6*,0.7,-1.5,0.7
COc1ccccc1CCn1cnc(-c2ccccc2)c1CC(C)C,/,/,/,45.1*,/,/,18.2
CC(=NNC(=O)CNC(=O)/C=C/c1ccco1)c1ccc(Cl)cc1,/,/,4.1,/,-3.9,/,/
COc1ccc(C2C=CCN(C(=O)OCc3ccccc3)CC(=O)N2Cc2ccc(F)cc2)cc1 (configuration not stated),/,/,9.9,/,10.7,/,/
O=C(NCCc1ccccc1Cl)[C@@H]1CCCN1C(=O)[C@@H](NS(=O)(=O)c1ccc(F)cc1F)C1CCCCC1,/,/,/,33.9*,/,/,-9.3
COc1cccc(C(O)c2nc(-c3ccccc3C)cs2)c1 (configuration not stated),/,/,/,-2.1,/,/,/
COc1ccc2nc(N3CCCCC3)c(/C=C3\SC(=S)NC3=O)cc2c1,4.2,-0.4,72.5,4.7,77.1,3.5,/
C=CCn1c(COc2ccc(C)cc2)nnc1SCC(=O)c1ccc(-c2ccccc2)cc1,/,/,/,29.8*,/,/,19.2
CCCCOCCCNC(=O)C[C@H]1C[C@@]2(C(=O)OC)C(=C[C@H](C(C)(C)C)O[C@@H]2C)N(Cc2ccc3c(c2)OCO3)C1=O,/,/,/,37.4*,/,/,17.7
CC(C)C(=O)NN=Cc1ccc(OCc2ccccc2)cc1,/,/,-14.9,/,1.4,/,/
SMILES,MazF activator,3CLpro inhibitor,Sa ugtP lethal,CCHF vOTU inh-1,RN4220 kill,Mtb bLac sens,CCHF vOTU inh-2
Cc1cc(C)c2nc(N3C(=O)C(O)=C(C(=O)c4ccco4)C3c3ccc(O)cc3)sc2c1 (configuration not stated),-16.7,/,85.2,33.8*,2.2,15.5,6.4
COc1ccc(-c2ccc3c(c2)C2CC3CCN2C(=O)C(C)(C)C)cc1 (configuration not stated),-0.8,/,19.2,3.8,-1.4,/,/
Nc1ccc2nn(-c3cccc4ccccc34)nc2c1,-9.3,0.1,-1.6,60.4*,6.2,6.3,11.8
Cc1cc(=O)[nH]c(NN=Cc2ccccc2C(F)(F)F)n1,/,/,6.1,/,4.0,/,/
Cc1cc(C)c(C#N)c(N2CCN(C(=O)C3COc4ccccc4O3)CC2)n1 (configuration not stated),-4.0,/,3.7,48.2*,-2.1,-5.0,-29.9
CCCSc1ccc(C2C3C(=O)N(CC)C(=O)C3[C@]3(C(=O)OC)CCCCN23)cc1OC (some centres not stated),/,/,3.0,/,9.6,/,/
COc1ccc(Cc2nc(-c3cccs3)no2)cc1OC,3.3,-4.7,-3.5,30.6*,7.5,2.4,-10.9
CCc1nnc(N/N=C\c2ccc(OC(C)=O)c(OC)c2)n1N,5.6,-5.4,/,66.4*,/,-5.0,-6.3
Cc1nnc(N/N=C/c2ccccc2F)n1N,0.3,1.9,/,75.2*,/,5.2,-14.1
O=C(Nc1cccc(-c2csc(Nc3ccc(Cl)cc3)n2)c1)c1ccccc1,-14.9,/,38.3,1.7,15.3,97.2,/
CCOc1cccc(CNc2ccc(O)cc2)c1OCc1ccc(Cl)cc1,6.2,2.6,6.3,31.0*,-3.6,71.4,-2.0
COC(=O)NN=Cc1cn(CCOc2ccccc2OC)c2ccccc12,/,/,2.7,/,7.2,/,/
CCc1nnc(NN=Cc2ccc(OC(C)=O)c(OC)c2)n1N,/,/,8.6,/,5.7,/,/
O=C(CCc1ccccc1)Nc1ccncc1,3.5,-0.5,5.5,49.7*,1.3,3.9,-16.1
O=C(N/N=C/c1ccc(-c2ccc(S(=O)(=O)Nc3ncccn3)cc2)o1)c1cc2ccccc2cc1O,-2.8,-2.9,/,40.7*,/,2.0,-2.2
O=C(Cc1ccccc1)NN=Cc1ccc(OCC(=O)Nc2ccccc2)cc1,/,/,6.9,/,-1.2,/,/
CN(C)c1ccc(C=Nc2ccc(N(C)C)cc2)cc1,39.6,0.2,4.8,68.3*,0.6,29.9,4.2
COc1ccc2nc(Cl)c(C=NNc3ccccn3)cc2c1,/,/,8.2,/,1.1,/,/
COc1cccc2c1-c1c(O)cccc1C2=O,8.8,-3.9,29.6,-0.1,2.7,1.4,/
COc1ccc(NC2=C(NC(C)=O)C(=O)c3ccccc3C2=O)cc1,4.1,-1.6,2.4,3.7,25.4,10.8,/
CCc1nnc(N/N=C/c2ccc(O)c(OC)c2)n1N,-2.5,-2.5,/,77.3*,/,-8.4,-1.9
CC(=O)Nc1ccc2c(O)cc(S(=O)(=O)O)cc2c1,-34.3,/,-5.8,12.4,-2.1,/,/
CCOc1ccc(-c2c(C(=O)NN=Cc3ccc(C)cc3)nnn2-c2nonc2N)cc1,/,/,11.3,/,-1.1,/,/
COc1ccc(N2CC(C(=O)Nc3nnc(C4CCCCC4)s3)CC2=O)cc1 (configuration not stated),8.1,1.2,14.6,30.4*,-0.5,-3.2,4.9
COc1cccc(NC2=C(NCCO)C(=O)c3ccccc3C2=O)c1,29.3,-4.9,11.1,34.6*,26.0,-2.6,-2.3
CC(C)C1S/C(=N/N=Cc2cccs2)NC1=O (configuration not stated),/,/,9.9,/,-1.6,/,/
Cc1nnc(N/N=C/c2cccc(C(F)(F)F)c2)n1N,5.2,-6.2,/,104.9*,/,74.7,-15.5
